According to PubChem BioAssay AID1233 (SRMLSC, 2008):
Results with a measured potency or affinity are listed apart. The source made the active and inactive calls.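 How the source made its calls: active means a dose-response curve fit returns a half-maximal inhibitory concentration, extrapolated values included; inactive means the fit returns no such concentration.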

target: HMG-CoA reductase [Enterococcus faecalis] (UniProt Q9FD70); experiment: class II HMG-CoA reductase inhibition potency – biochemical, Enterococcus faecalis, confirmation (AID 1233); details: purified E. faecalis HMGR, NADPH absorbance 340 nm kinetics; series mostly up to 100 µM

outcome, inactive:
CCSc1nnc(NC(=O)CN2C(=O)C3CC=CCC3C2=O)s1 (stereo not drawn)
Cc1ccc(NS(=O)(=O)c2ccc(NC(=O)[C@@H]3CCCC[C@@H]3C(=O)O)cc2)c(C)c1
Cc1ccc(OCC(O)CN2C(=O)NC(C)(C)C2=O)cc1 (stereo not drawn)
CCN(CCNCC(O)COCc1ccc(Cl)cc1)c1cccc(C)c1 (stereo not drawn)
CCc1ccc(NC(=O)CN2C(=O)C(=O)N(Cc3ccccc3)C2=O)cc1
C=CCOC(=O)c1sc(NC(=O)c2ccco2)nc1C
CN(C)CCNC(=O)c1ccc(COc2ccc(Cl)cc2Cl)cc1
Cc1cc(C)n(C2CC(=O)N(c3ccccc3)C2=O)n1 (stereo not drawn)
CCOC(=O)c1c(-c2ccccc2)csc1NC(=S)N(CC)CC
COc1cccc(CNC(=O)CCS(=O)(=O)c2cccs2)c1
CCOC(=O)c1ccc(Nc2nc(C(=O)OCC)nc3ccccc23)cc1
O=C(COC(=O)CNC(=O)c1ccccc1F)Nc1ccc2c(c1)OCCO2
COc1cc(OC)c(C(=O)NC2CC(C)(C)NC(C)(C)C2)cc1OC
CCCCc1c(O)nc(SCC(=O)c2ccccc2)[nH]c1=O
CN(C)c1ccc(N=C/C=C2\N(C)c3ccccc3C2(C)C)cc1
Cc1ccc(SC(=O)COc2ccc(C)c(C)c2)cc1
Nc1ccc(C(=O)Nc2ccc(OC(F)(F)C(F)F)c(NC(=O)c3ccc(N)cc3)c2)cc1
O=C1c2ccccc2NC(c2ccc(Cl)cc2Cl)N1O (stereo not drawn)
CCCCC(=O)Nc1nnc(C2=COCCO2)o1
CC(C)OC(=O)CC(NC(=O)OC(C)(C)C)c1ccccc1 (stereo not drawn)
O=C(Nc1cccc(S(=O)(=O)N2CCCCCC2)c1)c1ccc2ccccc2n1
Cn1c(OCc2cccnc2)nc2c1c(=O)n(Cc1ccc(Br)cc1)c(=O)n2C
CCN(C(=O)Cn1cc(C(F)(F)F)ccc1=O)c1c(N)n(Cc2ccccc2)c(=O)[nH]c1=O
CN(C(=O)COc1ncnc2c1cnn2-c1ccccc1)C1CCCCC1
COCCCNC(=O)CN(c1cc(Cl)ccc1OC)S(=O)(=O)c1ccc(C)c([N+](=O)[O-])c1
COc1oc(-c2ccc(Cl)cc2)nc1C(F)(F)F
CC(C)OCP(=O)(c1ccccc1)c1ccccc1
COCCCNC(=O)CCCC(=O)NCCCOC
Cc1cc(Nc2cccc([N+](=O)[O-])c2)c2ccccc2n1
CCC(=O)N/N=C(\C)CC(=O)Nc1ccccc1-c1ccccc1
COc1ccc(NC(=O)N(Cc2cc3ccc(OC)cc3[nH]c2=O)CC2CCCO2)cc1 (stereo not drawn)
Cn1c(CN2CCCC2)c(C#N)c2ccccc21
Cc1cc(N2C(=O)C(O)=C(C(=O)c3ccco3)C2c2cccnc2)no1 (stereo not drawn)
O=C(CN1CCN(Cc2ccc(F)cc2Cl)C1=O)NCCc1ccc(Cl)cc1
Brc1ccc(CSc2nnc3ccccn23)cc1
O=C1CC(c2ccccc2)CC2=C1CN(C1CCCCC1)CN2 (stereo not drawn)
CS(=O)(=O)N1CCc2cc(S(=O)(=O)N3CCCCC3)ccc21
Cc1cccc(C(=O)NC2CCN(C(=O)Nc3ccccc3C)CC2)c1
